These results are taken from PubChem BioAssay.

“And” between values parts separate entries of the source, which are not always exact repeats. Identical values can stand only once. The source made the active and inactive calls.

Assay [1] can be described thus: small molecules captured by biotinylated probe aFSTL3 – biochemical, small-molecule microarray, fluorescence 635/667, stem cell growth factor project, primary screen (AID 1064).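 Note: measures binding of the biotinylated anti-FSTL3 antibody to printed compounds.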 The settings on record: higher = more signal.
Assay [2] in a line: binders from COS7 lysate, DM2A8 probe, primary screen, torsin A project, cell lysate, small-molecule microarray, fluorescence 635/667 (AID 1065). As to conditions: higher = more signal, COS7 lysate expressing mutant human TOR1A.
A short description of assay [3]: small molecules captured by biotinylated probe aFGF2 – biochemical, small-molecule microarray, fluorescence 635/667, stem cell growth factor project, primary screen (AID 1067).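 Note: measures binding of biotinylated aFGF2 protein to printed compounds on slides; z-score merges feature fluorescence and signal-to-noise across triplicate slides.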 The settings on record: higher = more signal.
A short description of assay [4]: small molecules captured by biotinylated probe aFGF10 – biochemical, small-molecule microarray, fluorescence 635/667, stem cell growth factor project, primary screen (AID 1071).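 Note: score merges 667 nm spot intensity and signal to noise from triplicate slides.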 The settings on record: higher = more signal.
The target of assay [5] is Neurogenic locus notch homolog protein 2 (Homo sapiens) (UniProt Q04721). The assay is described as follows: small molecules binding Notch2 protein – biochemical, small-molecule microarray, 635 nm fluorescence, stem cell growth factors, primary screen (AID 1073). The settings on record: higher = more signal.
Assay [6] addresses Pro-neuregulin-1, membrane-bound isoform (Homo sapiens) (UniProt Q02297). The assay is described as follows: small molecules binding neuregulin-1 protein – biochemical, small-molecule microarray, fluorescence 635/667, psychiatric disease protein project, primary screen (AID 1075).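 Note: score combines 667 nm spot fluorescence with signal to noise.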 The settings on record: NRG1 binding, 635 nm fluorescence, higher = more signal.
The test system of assay [7] is Neuregulin-1 EGF-like domain. Briefly: small molecules binding NRG1 EGF domain – biochemical, small-molecule microarray, 635 nm fluorescence, primary screen (AID 1081).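 Note: binding of the protein to compounds printed on small-molecule microarray slides.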 The settings on record: higher = more signal.
The nature of assay [8]: FRG1 expression reporter modulators in myotubes – cell-based, C2C12 myotubes, firefly/Renilla luciferase, luminescence, FRG1 inhibition for FSHD, primary screen (AID 1084). As to conditions: FRG1 promoter luciferase, higher = more signal, called active from +8 up or from −8 down.
The nature of assay [9]: small molecules captured by biotinylated probe aFST – biochemical, small-molecule microarray, fluorescence 635/667, stem cell growth factor project, primary screen (AID 1086).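 Note: score merges 667 nm fluorescence with signal-to-noise of each printed compound spot.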 As to conditions: higher = more signal.
Assay [10] can be described thus: binders of probe aHhip on microarray, primary screen, stem cell growth factor project, biochemical, small-molecule microarray, fluorescence 635/667 (AID 1087).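 Note: score merges spot fluorescence at 667nm with spot signal to noise ratio.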 The settings on record: higher = more signal.
The subject of assay [11] is PRMT1 (protein arginine N-methyltransferase 1). The assay is described as follows: small molecules binding arginine methyltransferase PRMT1 – biochemical, small-molecule microarray, 635 nm fluorescence, primary screen (AID 1088).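 Note: binding of Prmt1 protein to compounds spotted on small-molecule microarray slides.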 As to conditions: higher = more signal.
Assay [12] can be described thus: growth effects on S. cerevisiae YJM789 – YJM789 clinical isolate, OD600, 24 h, basal, primary screen (AID 1089).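 Note: growth of clinical yeast isolate S. cerevisiae YJM 789 seeded 1000 cells per well; test concentration not given here.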 The settings on record: higher = more signal, called active from +8 up or from −8 down.
Assay [13] can be described thus: S. pombe growth modifiers, basal conditions – strain 972, OD600, 24 h, no modulator, primary screen (AID 1090).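 Note: basal condition with compound alone and no growth modifier present; test concentration not given here.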 As to conditions: S. pombe 972 growth, higher = more signal, called active from +8 up or from −8 down.
A short description of assay [14]: budding yeast growth modifiers under rapamycin – strain BY4716, OD600, 96 h, primary screen (AID 1091). Note: test concentration not given here. The settings on record: S. cerevisiae BY4716 + rapamycin, higher = more signal, called active from +8 up or from −8 down.
Assay [15] has as its target Torsin-1A-interacting protein 2 (Homo sapiens) (UniProt Q8NFQ8). Briefly: small molecules binding lysate-expressed LULL1 – cell lysate, human LULL1 lysate, 635/667 nm fluorescence, primary screen (AID 1092).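 Note: probe is lysate of COS7 cells overexpressing human LULL1; score merges per-feature 667 nm fluorescence with signal-to-noise.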 As to conditions: small-molecule microarray, hLULL1 lysate binding, 635 nm fluorescence; higher = more signal.
The nature of assay [16]: optical density change of DRC41 E. coli – strain DRC41, OD650, 24 h, E. coli filamentation project, primary screen (AID 1093).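 Note: MC1000 strain lacking acrAB efflux and sulA so SOS filamentation is blocked; test concentration not given here.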 As to conditions: E. coli DRC41 growth, higher = more signal, called active from +8 up or from −8 down.
Assay [17] can be described thus: probe aLefty2 binding to arrayed compounds – biochemical, biotinylated probe, 635/667 nm fluorescence, primary screen (AID 1094).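 Note: score merges spot fluorescence near 667 nm with spot signal-to-noise ratio.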 The settings on record: small-molecule microarray, higher = more signal.
Assay [18] concerns Noggin (protein binding on small-molecule microarray). Briefly: small molecules binding Noggin protein – biochemical, 635/667 nm fluorescence, primary screen (AID 1095).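 Note: score merges 667 nm feature fluorescence with signal to noise over triplicate slides.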 As to conditions: 635 nm fluorescence, higher = more signal.
The target in assay [19] is Neurogenic locus notch homolog protein 3 (Homo sapiens) (UniProt Q9UM47). The assay is described as follows: small molecules binding NOTCH3 protein – biochemical, 635/667 nm fluorescence, primary screen (AID 1096). The settings on record: small-molecule microarray, 635 nm fluorescence, higher = more signal.
Sequence of Neurogenic locus notch homolog protein 3 (Homo sapiens) (Q9UM47 whole entry, looked up): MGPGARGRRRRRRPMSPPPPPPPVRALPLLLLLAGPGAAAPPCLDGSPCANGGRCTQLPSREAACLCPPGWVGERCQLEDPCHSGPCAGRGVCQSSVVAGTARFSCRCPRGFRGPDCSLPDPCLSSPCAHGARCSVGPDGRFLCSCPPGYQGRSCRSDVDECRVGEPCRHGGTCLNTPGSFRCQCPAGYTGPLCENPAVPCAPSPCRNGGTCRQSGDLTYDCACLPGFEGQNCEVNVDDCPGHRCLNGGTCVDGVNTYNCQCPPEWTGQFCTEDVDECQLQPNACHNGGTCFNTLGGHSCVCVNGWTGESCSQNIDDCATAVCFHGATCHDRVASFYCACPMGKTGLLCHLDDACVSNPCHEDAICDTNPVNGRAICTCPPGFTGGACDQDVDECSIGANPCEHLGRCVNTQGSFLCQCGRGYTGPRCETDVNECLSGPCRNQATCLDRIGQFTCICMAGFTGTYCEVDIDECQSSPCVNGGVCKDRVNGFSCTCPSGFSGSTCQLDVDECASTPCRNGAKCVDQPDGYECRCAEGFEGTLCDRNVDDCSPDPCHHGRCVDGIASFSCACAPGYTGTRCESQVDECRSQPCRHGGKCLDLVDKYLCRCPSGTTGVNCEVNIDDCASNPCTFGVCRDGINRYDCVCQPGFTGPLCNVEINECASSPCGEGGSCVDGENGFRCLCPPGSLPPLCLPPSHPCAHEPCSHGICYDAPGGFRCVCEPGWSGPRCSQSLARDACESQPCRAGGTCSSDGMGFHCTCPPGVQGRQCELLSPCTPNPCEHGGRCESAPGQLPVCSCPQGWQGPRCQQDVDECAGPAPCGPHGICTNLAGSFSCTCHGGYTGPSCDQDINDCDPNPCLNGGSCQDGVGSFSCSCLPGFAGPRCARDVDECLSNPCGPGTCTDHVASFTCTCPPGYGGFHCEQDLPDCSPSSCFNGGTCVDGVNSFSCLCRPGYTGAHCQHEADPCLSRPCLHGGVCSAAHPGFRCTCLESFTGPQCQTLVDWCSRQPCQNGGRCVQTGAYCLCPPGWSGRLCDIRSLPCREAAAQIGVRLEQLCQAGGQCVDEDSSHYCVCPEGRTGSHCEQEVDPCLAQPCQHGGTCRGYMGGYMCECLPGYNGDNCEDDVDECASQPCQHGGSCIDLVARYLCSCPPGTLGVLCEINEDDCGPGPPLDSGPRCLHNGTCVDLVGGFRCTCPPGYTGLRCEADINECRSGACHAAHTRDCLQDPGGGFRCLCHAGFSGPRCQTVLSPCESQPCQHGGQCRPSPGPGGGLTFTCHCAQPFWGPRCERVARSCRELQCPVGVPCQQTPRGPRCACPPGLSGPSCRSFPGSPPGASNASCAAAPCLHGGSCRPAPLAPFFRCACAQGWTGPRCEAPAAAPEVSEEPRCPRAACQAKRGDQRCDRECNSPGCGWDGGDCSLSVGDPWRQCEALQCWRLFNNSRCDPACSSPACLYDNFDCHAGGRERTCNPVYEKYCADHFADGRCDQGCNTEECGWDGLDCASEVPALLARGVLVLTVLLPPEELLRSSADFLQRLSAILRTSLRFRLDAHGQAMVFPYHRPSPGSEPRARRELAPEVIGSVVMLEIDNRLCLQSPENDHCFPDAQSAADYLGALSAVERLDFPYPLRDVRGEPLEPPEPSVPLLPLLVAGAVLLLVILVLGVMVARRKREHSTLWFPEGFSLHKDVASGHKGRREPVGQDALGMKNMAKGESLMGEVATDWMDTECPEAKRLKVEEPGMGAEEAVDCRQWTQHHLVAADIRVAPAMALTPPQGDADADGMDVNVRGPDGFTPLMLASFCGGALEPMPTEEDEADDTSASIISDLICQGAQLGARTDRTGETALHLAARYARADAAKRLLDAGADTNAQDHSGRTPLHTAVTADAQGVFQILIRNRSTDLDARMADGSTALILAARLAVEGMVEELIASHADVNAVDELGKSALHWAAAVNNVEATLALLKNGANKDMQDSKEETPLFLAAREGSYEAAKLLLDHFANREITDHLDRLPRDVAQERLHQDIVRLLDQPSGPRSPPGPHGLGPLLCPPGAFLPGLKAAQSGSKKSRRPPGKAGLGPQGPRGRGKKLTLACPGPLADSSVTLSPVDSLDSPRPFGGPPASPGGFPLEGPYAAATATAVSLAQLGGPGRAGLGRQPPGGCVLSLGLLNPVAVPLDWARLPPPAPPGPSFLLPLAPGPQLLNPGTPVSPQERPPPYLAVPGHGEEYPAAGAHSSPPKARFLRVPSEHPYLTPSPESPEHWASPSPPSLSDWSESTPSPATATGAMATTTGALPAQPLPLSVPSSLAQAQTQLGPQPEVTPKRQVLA
Assay [20] is described as follows: probe aEGFR binding to arrayed compounds – biochemical, biotinylated probe, 635/667 nm fluorescence, primary screen (AID 1097).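 Note: probe is a biotinylated anti-EGFR antibody binding compounds printed on slides; score combines fluorescence near 667 nm and signal to noise of each spot.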 As to conditions: small-molecule microarray, higher = more signal.

Sequence of Pro-neuregulin-1, membrane-bound isoform (Homo sapiens) (Q02297 whole entry, looked up, the tested form may be a part, canonical isoform): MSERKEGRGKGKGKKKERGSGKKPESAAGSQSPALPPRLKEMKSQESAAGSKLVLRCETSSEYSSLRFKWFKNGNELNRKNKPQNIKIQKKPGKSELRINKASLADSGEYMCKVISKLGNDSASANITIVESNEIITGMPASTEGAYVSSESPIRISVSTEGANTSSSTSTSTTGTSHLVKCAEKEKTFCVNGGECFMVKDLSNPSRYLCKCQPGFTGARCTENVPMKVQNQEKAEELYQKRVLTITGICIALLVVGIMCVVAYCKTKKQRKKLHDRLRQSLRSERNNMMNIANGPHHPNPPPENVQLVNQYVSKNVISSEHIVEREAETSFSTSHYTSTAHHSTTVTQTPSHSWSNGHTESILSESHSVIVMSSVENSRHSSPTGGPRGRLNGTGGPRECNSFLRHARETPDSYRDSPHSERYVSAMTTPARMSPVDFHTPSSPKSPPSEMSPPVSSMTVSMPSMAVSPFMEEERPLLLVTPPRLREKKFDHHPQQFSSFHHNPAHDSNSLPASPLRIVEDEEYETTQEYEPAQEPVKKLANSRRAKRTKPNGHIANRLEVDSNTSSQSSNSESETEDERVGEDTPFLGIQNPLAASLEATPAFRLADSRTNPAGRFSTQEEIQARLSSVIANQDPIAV
Sequence of Torsin-1A-interacting protein 2 (Homo sapiens) (Q8NFQ8 whole entry, looked up): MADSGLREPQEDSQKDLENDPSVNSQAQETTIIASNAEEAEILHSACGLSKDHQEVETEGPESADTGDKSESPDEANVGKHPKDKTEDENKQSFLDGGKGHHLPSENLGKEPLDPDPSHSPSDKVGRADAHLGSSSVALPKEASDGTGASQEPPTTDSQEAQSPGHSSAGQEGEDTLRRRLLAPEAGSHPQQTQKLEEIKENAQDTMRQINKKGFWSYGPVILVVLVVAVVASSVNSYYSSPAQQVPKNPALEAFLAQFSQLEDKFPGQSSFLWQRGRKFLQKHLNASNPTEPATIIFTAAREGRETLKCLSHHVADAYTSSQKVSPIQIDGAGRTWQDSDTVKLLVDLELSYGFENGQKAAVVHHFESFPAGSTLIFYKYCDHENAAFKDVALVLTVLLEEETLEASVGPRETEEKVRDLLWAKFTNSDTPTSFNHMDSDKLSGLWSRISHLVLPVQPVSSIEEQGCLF

`C=CCN(C(=O)C(c1cccs1)N(C(=O)/C=C\C(=O)O)c1ccc(CCO)cc1)C(C)(C)C` (stereo not given): the composite z-score in assay [1] is 0.396 and 0.476; in [2] it was -0.534 and -0.804; in assay [3], -0.212 and -0.192; in assay [4], -0.439 and -1.66; in [5], -0.898 and -1.52; in assay [6] it was 1.04 and 2.28. The composite z-score was 0.71 and 1.3 in assay [7]; -0.23 and -0.706 in [9]; -0.0618 and -0.134 in assay [10]; -0.417 and -0.231 in [11]; 3.58 and 3.17 in [15]; -0.0964 and -0.116 in [17]. For the same molecule, the composite z-score in assay [18] was -2.17 and -1.9; in assay [19] it was -0.583 and -1.21; in assay [20], -0.106 and -0.209. Further, the z-score in assay [8] is 1.28 (inactive) and 0.16 (inactive); in assay [12] it was -0.042 (inactive) and 0.181 (inactive); in assay [13] it was -0.701 (inactive) and 0.442 (inactive); in assay [14] it was -0.3 (inactive) and -0.104 (inactive); in assay [16], 0.286 (inactive) and -0.294 (inactive).

Regarding `CCOC(=O)[C@H](Cc1ccccc1)NC(=O)CCC1CC(OC(=O)NCc2cccc3ccccc23)CC2(CCCC(COC(=O)NCCCN3CCCC3=O)O2)O1` (stereo not given in full), the composite z-score was -0.511 in [1]; 0.221 in assay [2]; -0.107 in assay [3]; 0.122 in assay [4]; 1.1 in [5]; 0.412 in [6]. Moreover, the composite z-score in assay [7] is 0.783; in assay [9] it was 0.249; in assay [10], -0.0994; in assay [11], 1.21; in assay [15], 2.01; in [17], -0.148. Moreover, the figures for the composite z-score in [18], in [19] and in [20] were 0.692, 1.01 and -0.0578, respectively. Moreover, the z-score in assay [8] is -0.81 (inactive); in assay [12], -1.18 (inactive); in [13], 0.134 (inactive); in [14], -0.896 (inactive); in assay [16] it was -0.288 (inactive).

As to `C=CCN(CCCCC)C(=O)C(c1cccs1)N(C(=O)/C=C\C(=O)O)c1ccc(CCO)cc1` (stereo not given), the composite z-score in assay [1] is 0.786 and 0.657; in [2], -1.96 and -1.13; in assay [3], -0.182 and -0.201; in [4], -0.507 and -1.34; in assay [5] it was -1.77 and -0.81; in [6], 0.279 and -0.706. In addition, the composite z-score is 1.53 and 1.51 in assay [7]; -0.713 and -0.498 in assay [9]; 0.106 and -0.274 in [10]; 0.275 and -0.0988 in [11]; 1.64 and 0.636 in [15]; -0.254 and -0.0927 in [17]. Also, the composite z-score is -1.9 and -1.27 in assay [18]; -1.01 and -1.02 in assay [19]; -0.309 and -0.313 in [20]. The z-score in [8] is 0.349 (inactive) and 0.348 (inactive); in assay [12], 0.472 (inactive) and 0.0638 (inactive); in [13], -0.265 (inactive) and 0.206 (inactive); in assay [14], 0.499 (inactive) and 0.494 (inactive); in [16], 0.295 (inactive) and -0.109 (inactive).

Regarding `C=CCN(C(=O)C(c1cccs1)N(CCOCCO)C(=O)/C=C\C(=O)O)c1ccc(OC)cc1` (stereo not given), the composite z-score in assay [1] was -0.454 and 0.71; in [2], -0.415 and -1.59; in assay [3], -0.103 and -0.186; in assay [4], -0.729 and -1.06; in [5], -1.03 and -1.83; in assay [6], -0.933 and -1.12. In addition, the composite z-score in [7] is -0.247 and -0.936; in assay [9], -0.348 and -0.687; in assay [10] it was -0.301 and -0.226; in assay [11], -1.56 and -0.685; in assay [15] it was -1.45 and -0.709; in assay [17], -0.25 and -0.299. Besides, the composite z-score in assay [18] was -0.482 and -1.39; in [19] it was -1.2 and -0.655; in [20], -0.172 and -0.316. Further, the z-score in assay [8] was -0.993 (inactive) and -0.205 (inactive); in [12] it was -2.54 (inactive) and -0.463 (inactive); in [13], -0.314 (inactive) and -2.05 (inactive); in assay [14] it was -1.51 (inactive) and -0.835 (inactive); in [16] it was 2.74 (inactive) and 2.71 (inactive).
